The nature of assay [1]: Viability qHTS for spleen associated tyrosine kinase inhibitor (SYKi) naive MV4-11 cells (AID 1963823). Note: nearly all actives have a fitted effect of over 40% in size. An outline of the steps: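 SYKi-naive MV4-11 AML cells, 500 per well, were exposed to library compounds for 72 hr at 37 C, 5% CO2. Viability was then read by CellTiter-Glo luminescence after 10 min at room temperature.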
(qHTS replaces the single test concentration by a dilution series.)

The nature of assay [2]: Viability qHTS for spleen associated tyrosine kinase inhibitor (SYKi) drug resistant MV4-11 cells (AID 1963824). Note: nearly all actives have a fitted effect of over 35% in size. An outline of the steps:
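CellTiter-Glo luminescence, read 10 min after reagent addition, reports viability after a 72 hr compound exposure. Cells are an MV4-11 line made resistant to SYK inhibition, seeded at 500 per well onto compound-containing plates.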

The nature of assay [3]: Cellular viability qHTS for adrenocortical cancer (ACC) cell line SW-13 (AID 1963989).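 For activity (max response): cells grown in serum-free medium with ITS supplement; % is set by controls: 0 for no effect and ±100 for the full control effect.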 Note: nearly all actives have a fitted effect of over 65% in size. The settings on record: SW-13 ACC cells viability, CellTiter-Glo, 48 h; activity (max response): stronger effect = lower value. In short, it runs like this:
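Luminescent ATP read-out (CellTiter-Glo, 20 min at room temperature) measured metabolically competent SW-13 cells after 48 h compound treatment. Final concentrations spanned up to 46 uM; bortezomib served as positive control.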

Assay [4] in a line: Cellular viability qHTS for adrenocortical cancer (ACC) cell line NCI-H295R (AID 1963990). Note: nearly all actives have a fitted effect of over 60% in size. An outline of the steps: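 IC50 and maximal efficacy derive from four-parameter logistic modelling of titration curves, with reads scaled between DMSO-only wells (0%) and doxorubicin hydrochloride (100% inhibition). Compounds spanned up to 46 uM over 48 h.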

“And” between values parts separate entries of the source, which are not always exact repeats. Identical values can stand only once. Records with an inconclusive call do not appear. The source holds several records for some structures; these can differ, active in one and inactive in another. The source made the active and inactive calls. Calls come from the whole dose curve; as a rule, active = well fitted curve in the direction sought with a large enough effect; inconclusive = small, poorly fitted or top-dose-only effect, or another doubt; inactive = no such curve, though single readings can be large; an effect the other way counts as inactive or inconclusive.
Potency is the fitted concentration of half-maximal effect.

For the molecule `CC[C@]1(O)C[C@@H]2CN(CCc3c([nH]c4ccccc34)[C@@](C(=O)OC)(c3cc4c(cc3OC)N(C)[C@H]3[C@@](O)(C(=O)OC)[C@H](OC(C)=O)[C@]5(CC)C=CCN6CC[C@]43[C@@H]65)C2)C1`, the Potency in assay [1] was 211 nM (active) and 36.6 nM (active); in assay [2], “inactive and 94.4 nM (active) and 18.4 nM (active)”; in assay [3] it was 25.9 nM (active) and 92 nM (active); in assay [4], 116 nM (active) and 291 nM (active).
Consider `O=C1NCCN1CCN1CCC(c2cn(-c3ccc(F)cc3)c3ccc(Cl)cc23)CC1`, for which the Potency in assay [1] is 668 nM (active); in assay [2] it was 1.19 µM (active); in assay [3] it was 10.3 µM (active); in assay [4], 4.11 µM (active).
With `CNCCn1c(=O)c2cc(OC)c(OC)cc2c2cnc3cc4c(cc3c21)OCO4`, the Potency in assay [1] is 15.2 nM (active); in assay [2], 0.0121 µM (active); in assay [3], 0.0422 µM (active); in assay [4] it was 0.596 µM (active).
For the molecule `O=C(O)C1=CO[C@@H](O[C@@H]2O[C@H](CO)[C@@H](O)[C@H](O)[C@H]2O)[C@@H]2C(CO)=CC[C@H]12`, the Potency was 10.1 µM (active) and inactive in assay [1]; 12.8 µM (active) and inactive in assay [2]. In assay [3], the activity (max response) is 7.35% (inactive). Further, the Potency entry in assay [4] is “inactive”.
As for `Cc1ccc(-c2ncc(Cl)cc2-c2ccc(S(C)(=O)=O)cc2)cn1`, the Potency entry in assay [1], in assay [2] and in assay [4] was “inactive” in each case. Also, the activity (max response) in assay [3] is 3.04% (inactive) and -7.76% (inactive).
Take `CC1(C)CN(C(=O)c2ccc(-c3cccc4nc(NC(=O)C5CC5)nn34)cc2)C1`: the Potency in assay [1] is 6610 nM (active); in assay [2], 16.4 µM (active). For the same molecule, the activity (max response) in assay [3] is 2.66% (inactive). In assay [4], the Potency entry is “inactive”.
As for `CSc1ccc2c(c1)N(CCC1CCCCN1C)c1ccccc1S2` (centres undefined), the Potency in assay [1] is 15000 nM (active); in assay [2], 13.3 µM (active); in assay [3] it was 16.4 µM (active); in assay [4] it was 4.61 µM (active).
Take `CCCCCCCCCCCCCCCCOCCCOP(=O)(O)COC(CO)Cn1ccc(N)nc1=O` (centres undefined): the Potency in assay [1] was 2590 nM (active); in assay [2], 3.26 µM (active). The activity (max response) in assay [3] was -4.49% (inactive). The Potency result in assay [4] is “inactive”.
Take `Cc1[nH]c(/C=C2\C(=O)Nc3ccc(S(=O)(=O)N(C)c4cccc(Cl)c4)cc32)c(C)c1C(=O)N1CCN(C)CC1`: the Potency in assay [1] was 1.3 µM (active) and 1.32 µM (active); in assay [2], 1.46 µM (active) and 2.09 µM (active); in assay [3] it was 17.8 µM (active); in assay [4] it was 14.1 µM (active).
In the case of `CCN1C(=O)CNc2ncc(-c3ccc(-c4ncn[nH]4)nc3C)nc21`, the Potency is 417 nM (active) in assay [1], 0.742 µM (active) in assay [2], 8.91 µM (active) in assay [3] and 10 µM (active) in assay [4].
With `CCN(CC)C(=O)/C(C#N)=C/c1cc(O)c(O)c([N+](=O)[O-])c1`, the Potency result in assay [1] and in assay [4] was “inactive” each time. In addition, the Potency in assay [2] is 16.8 µM (active). The activity (max response) in assay [3] was 3.46% (inactive).
For the molecule `CCS(=O)(=O)N1CCC([C@@H](C)n2c(C)c(C(=O)NCc3c(OC)cc(C)[nH]c3=O)c3ccccc32)CC1`, the Potency result in assay [1], in assay [2] and in assay [4] was “inactive” each time. Also, the activity (max response) in assay [3] was 8.68% (inactive).
With `CC(COc1ccccc1)NN` (centres undefined), the Potency result in assay [1], in assay [2] and in assay [4] was “inactive” throughout. The activity (max response) in assay [3] was 12.2% (inactive).
`CN1C(CCl)Nc2cc(Cl)c(S(N)(=O)=O)cc2S1(=O)=O` (centres undefined): the Potency entry in assay [1], in assay [2] and in assay [4] was “inactive” throughout. In assay [3], the activity (max response) is -4.04% (inactive).
For `C=CCCCCCCCCC(=O)O`, the Potency entry in assay [1], in assay [2] and in assay [4] was “inactive” each time. For the same molecule, the activity (max response) in assay [3] is 9.7% (inactive).
As to `CN[C@@H]1C[C@H]2O[C@@](C)([C@@H]1OC)n1c3ccccc3c3c4c(c5c6ccccc6n2c5c31)C(=O)N[C@H]4O`, the Potency in assay [1] was 11.9 nM (active); in assay [2], 0.0237 µM (active); in assay [3], 0.376 µM (active); in assay [4] it was 0.15 µM (active).
As to `NS(=O)(=O)c1cc2c(cc1C(F)(F)F)NCNS2(=O)=O`, the Potency entry in assay [1], in assay [2] and in assay [4] was “inactive” throughout. The activity (max response) in assay [3] is -4.83% (inactive).
Take `CC(=O)O[C@]1(C(C)=O)CC[C@H]2[C@@H]3C[C@H](C)C4=CC(=O)CC[C@]4(C)[C@H]3CC[C@@]21C`: the Potency in assay [1] is 8.41 µM (active) and 13.2 µM (active); in assay [2], 9.44 µM (active) and 13.2 µM (active). In addition, in assay [3], the activity (max response) was -20.8% (inactive). Further, in assay [4], the Potency result is “inactive”.
`CO[C@@]12[C@H](COC(N)=O)C3=C(C(=O)C(C)=C(N)C3=O)N1C[C@@H]1N[C@@H]12`: the Potency was 119 nM (active) and 118 nM (active) in assay [1]; 0.0742 µM (active) in assay [2]. For the same molecule, the activity (max response) in assay [3] is 9.06% (inactive) and -27.8% (inactive). In addition, the Potency entry in assay [4] was “inactive”.
Consider `O=C(CO)[C@@H](O)[C@H](O)[C@@H](O)CO`, for which the Potency entry in assay [1], in assay [2] and in assay [4] was “inactive” each time. Further, the activity (max response) in assay [3] was 0.0107% (inactive).
In the case of `CC(=O)N[C@H]1[C@H](O[C@@H]2c3ccc(c(Cl)c3)Oc3cc4cc(c3O[C@@H]3O[C@H](CO)[C@@H](O)[C@H](O)[C@H]3NC(=O)CCCCCCCC(C)C)Oc3ccc(cc3Cl)C[C@H]3NC(=O)[C@H](N)c5ccc(O)c(c5)Oc5cc(O)cc(c5)[C@H](NC3=O)C(=O)N[C@H]4C(=O)N[C@H]3C(=O)N[C@@H]2C(=O)N[C@@H](C(=O)O)c2cc(O)cc(O[C@H]4O[C@H](CO)[C@@H](O)[C@H](O)[C@@H]4O)c2-c2cc3ccc2O)O[C@H](CO)[C@@H](O)[C@@H]1O`, the Potency entry in assay [1], in assay [2] and in assay [4] was “inactive” in each case. Further, the activity (max response) in assay [3] was 11.6% (inactive).

(Values after PubChem BioAssay (NCATS).)
